Laboratory results published in PubChem BioAssay (NCI).
About 83,000 compounds went through this panel and 20% of them were active in at least one assay; those are over-represented in the sample as a whole.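 Interpretation: 100, growth as untreated; towards 0, rising growth inhibition; 0, no net growth; 0 to -100, cell death. Compounds scoring below 10 were considered active.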 The source made the active and inactive calls.

Tests used:
Experiment in all cases: NCI-60 one-dose screen, 48 h (100 = growth as untreated, 0 = no growth, -100 = all killed)
Details in all cases: 10 µM unless noted
NCI-H23 lung = test system: NCI-H23 lung
NCI-H226 lung = test system: NCI-H226 lung
NCI-H322M lung = test system: NCI-H322M lung
HOP-62 NSCLC = test system: HOP-62 NSCLC
NCI-H460 lung = test system: NCI-H460 lung
HOP-92 NSCLC = test system: HOP-92 NSCLC
NCI-H522 lung = test system: NCI-H522 lung
A549/ATCC NSCLC = test system: A549/ATCC NSCLC
786-0 renal = test system: 786-0 renal
COLO 205 colon = test system: COLO 205 colon

| SMILES | growth (NCI-H23 lung) | growth (NCI-H226 lung) | growth (NCI-H322M lung) | growth (HOP-62 NSCLC) | growth (NCI-H460 lung) | growth (HOP-92 NSCLC) | growth (NCI-H522 lung) | growth (A549/ATCC NSCLC) | growth (786-0 renal) | growth (COLO 205 colon) |
| --- | --- | --- | --- | --- | --- | --- | --- | --- | --- | --- |
| COc1cccc(CNc2c3ccccc3nc3ccccc23)c1OC | 32.4% (inactive) | 51.6% (inactive) | 41.6% (inactive) | 51.2% (inactive) | 11.6% (inactive) | -2.4% (active) | 40.1% (inactive) | 30.3% (inactive) | 38.8% (inactive) | 21.5% (inactive) |
| COc1ccc(/C=C2\CN(C(=O)C(Cl)Cl)C/C(=C\c3ccc(OC)c(OC)c3)C2=O)cc1OC | -51.8% (active) | 42.8% (inactive) | 30% (inactive) | 34.3% (inactive) | -51.9% (active) | -7.03% (active) | -14.1% (active) | 4.8% (active) | -94.9% (active) | -2.98% (active) |
| CN1CC(c2ccc(Br)cc2)C(C(=O)c2ccc(Br)cc2)C12C(=O)Nc1ccccc12 (stereo not given) | 67.7% (inactive) | 73.5% (inactive) | 89.9% (inactive) | 69% (inactive) | 73.3% (inactive) | 70.2% (inactive) | 58.2% (inactive) | 59.2% (inactive) | 79.2% (inactive) | 76.6% (inactive) |
| CCN1CCN(CCNc2nccc(-c3c(-c4ccc(F)c(O)c4)nc4occn34)n2)S1(=O)=O | 14% (inactive) | 6.71% (active) | 64.3% (inactive) | 33.7% (inactive) | 34.9% (inactive) | 68.5% (inactive) | -3.38% (active) | 23% (inactive) | 56.7% (inactive) | 29% (inactive) |
| CCN(CC)c1ccc(-c2cc(-c3cc(OC)c(OC)c(OC)c3)nc(N3CCC(O)CC3)c2C#N)cc1 | 0.411% (active) | -36.2% (active) | 18.1% (inactive) | 17.9% (inactive) | -32.8% (active) | -17.6% (active) | -52.3% (active) | 0.627% (active) | -22% (active) | -60.9% (active) |
| O=S(O)c1cc(Cl)cc(Cl)c1OCc1ccccc1 | 101% (inactive) | 94.5% (inactive) | 95.9% (inactive) | 101% (inactive) | 101% (inactive) | 87.6% (inactive) | 96.2% (inactive) | 90.2% (inactive) | 102% (inactive) | 105% (inactive) |
| Cc1nn(-c2ccc([N+](=O)[O-])cc2)c2ncnc(N/N=C/c3ccccc3O)c12 | 15.3% (inactive) | 35% (inactive) | 13.4% (inactive) | -2.87% (active) | 0.666% (active) | 36.6% (inactive) | 0.557% (active) | 13% (inactive) | 3.2% (active) | 1.21% (active) |
| CCOC(=O)c1nnn(Cc2cc(=O)oc3ccc(O)cc23)c1C | 101% (inactive) | 99.6% (inactive) | 105% (inactive) | 102% (inactive) | 99.3% (inactive) | 103% (inactive) | 97.1% (inactive) | 98.6% (inactive) | 103% (inactive) | 105% (inactive) |
| O=C(/C=C/c1cn(-c2ccccc2)nc1-c1ccccc1)CCC(=O)NO | 99.3% (inactive) | 93.9% (inactive) | 106% (inactive) | 93.3% (inactive) | 113% (inactive) | 109% (inactive) | 79.5% (inactive) | 91.5% (inactive) | 97.3% (inactive) | 107% (inactive) |
| CCC(C)(C)c1ccc(Nc2ccc(Nc3ccc(C(C)(C)CC)cc3)cc2)cc1 | 83.1% (inactive) | 93% (inactive) | 105% (inactive) | 89.3% (inactive) | 99.1% (inactive) | 51.1% (inactive) | 79.9% (inactive) | 90.4% (inactive) | 84.4% (inactive) | 84.7% (inactive) |
| CCCC(O)Cn1ncc(C(=O)OCC)c1NC(=O)NCc1cccc(C(F)(F)F)c1 (stereo not given) | 80.1% (inactive) | 103% (inactive) | 84.3% (inactive) | 88.2% (inactive) | 103% (inactive) | 58.8% (inactive) | 46.5% (inactive) | 95% (inactive) | 80.1% (inactive) | 109% (inactive) |
| CCN(CC)CCOc1ccc2ccc(=O)oc2c1 | 106% (inactive) | 106% (inactive) | 88.2% (inactive) | 100% (inactive) | 110% (inactive) | -15.1% (active) | 89.6% (inactive) | 99.7% (inactive) | 101% (inactive) | 102% (inactive) |
| COc1ccc(OC)c(Nc2nnc(-c3cc(OC)c(OC)c(OC)c3)o2)c1 | 90.5% (inactive) | 96.6% (inactive) | 98.4% (inactive) | 94.7% (inactive) | 107% (inactive) | 107% (inactive) | 76.6% (inactive) | 101% (inactive) | 95% (inactive) | 104% (inactive) |
| C=CN(C(=O)N1CCN(c2cc3c(cc2F)c(=O)c(C(=O)O)cn3C2CC2)CC1)c1nc(-c2ccc(Cl)cc2)cs1 | 67.8% (inactive) | 87.9% (inactive) | 69.4% (inactive) | 69.4% (inactive) | 23.5% (inactive) | 60.1% (inactive) | 64.7% (inactive) | 40.7% (inactive) | 82.8% (inactive) | 84.2% (inactive) |
| CCn1cc(C(=O)O)c(=O)c2cc(F)c(N3CCN(CC(=O)Nc4ccccc4)C(C)C3)c(F)c21 (stereo not given) | 91.3% (inactive) | 100% (inactive) | 85.7% (inactive) | 101% (inactive) | 99.2% (inactive) | 97% (inactive) | 92.5% (inactive) | 97.9% (inactive) | 92.5% (inactive) | 106% (inactive) |
| Cc1cc(=O)n(C(=S)Nc2ccc(Cl)cc2)c2cc(O)ccc12 | 85.6% (inactive) | 80.5% (inactive) | 97.7% (inactive) | 84.1% (inactive) | 110% (inactive) | 84.6% (inactive) | 94.9% (inactive) | 106% (inactive) | 109% (inactive) | 103% (inactive) |
| CCCCCc1ccc(S(=O)(=O)Nc2cc(-c3csc(NC(C)=O)n3)ccc2N2CCN(C)CC2)cc1 | 65.5% (inactive) | 94.1% (inactive) | 73.2% (inactive) | 83.3% (inactive) | -11.4% (active) | 36% (inactive) | 67.3% (inactive) | 55.8% (inactive) | 56.7% (inactive) | -38.9% (active) |
| COC(=O)/C=C1/SC(=NCc2ccccc2)N(CCc2c[nH]c3ccccc23)C1=O | 87.2% (inactive) | 109% (inactive) | 98.9% (inactive) | 102% (inactive) | 91.8% (inactive) | 74.6% (inactive) | 77.1% (inactive) | 93.1% (inactive) | 89.4% (inactive) | 98.7% (inactive) |
| C#CCOc1cccc(Nc2ncnc3cc(NC(=O)CCl)ccc23)c1 | -65% (active) | -26.7% (active) | -13.9% (active) | -61.6% (active) | -55.3% (active) | -76.9% (active) | -76.1% (active) | -59.4% (active) | -69.1% (active) | -79.9% (active) |
| CCOc1ccc(NC(=O)Nc2ccc(OCC)cc2)cc1 | 106% (inactive) | 104% (inactive) | 104% (inactive) | 98.2% (inactive) | 106% (inactive) | 106% (inactive) | 103% (inactive) | 95.9% (inactive) | 108% (inactive) | 104% (inactive) |
| O=C(OCc1ccc2c(Cl)cc(Cl)c(O)c2n1)N1CCN(C(=O)c2cc3ccccc3[nH]2)CC1 | 47.1% (inactive) | 28.3% (inactive) | 37.5% (inactive) | 20% (inactive) | 12.8% (inactive) | 14.7% (inactive) | 22.1% (inactive) | 10.8% (inactive) | 44.2% (inactive) | 39% (inactive) |
| CC(=O)N1N=C(c2ccc(Nc3nc(Nc4ccc(F)cc4)nc(Nc4ccc(F)cc4)n3)cc2)CC1c1ccc(N(C)C)cc1 (stereo not given) | 52.2% (inactive) | 74.6% (inactive) | 84% (inactive) | 54.5% (inactive) | 54.3% (inactive) | 35.3% (inactive) | 46% (inactive) | 39.3% (inactive) | 58.5% (inactive) | 46.6% (inactive) |
| COC(=O)c1ccc2cc(OC)c(OC)cc2c1 | 102% (inactive) | 97.6% (inactive) | 108% (inactive) | 107% (inactive) | 108% (inactive) | 94.4% (inactive) | 98.9% (inactive) | 77.4% (inactive) | 91.9% (inactive) | 122% (inactive) |
| CCOC(=O)CNC1=C(Cl)C(=O)N(Cc2ccc(Cl)cc2)C1=O | 102% (inactive) | 99.7% (inactive) | 97% (inactive) | 98% (inactive) | 104% (inactive) | 93.4% (inactive) | 89.1% (inactive) | 106% (inactive) | 99% (inactive) | 118% (inactive) |
| Cc1ccc(C(=O)c2ccc(CC(=O)N/N=C/c3cccc(O)c3O)n2C)cc1 | 45.4% (inactive) | 69.1% (inactive) | 54.4% (inactive) | 49.9% (inactive) | 8.65% (active) | 56.3% (inactive) | 48.8% (inactive) | 58.7% (inactive) | 76.4% (inactive) | 63% (inactive) |
